L3MBTL1 inh: L3MBTL1 (human) inhibition; Q9Y468; AlphaScreen L3MBTL1–H3K9me1 peptide binding; Potency, µM (top dose mostly 57.1 µM), hits mostly inhibitors; actives 0.66% (n = 230,000); also: nearly all actives have a fitted effect of over 60% in size
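AlphaScreen assay: L3MBTL1 (50 nM final) was preincubated 30 min at room temperature with biotinylated H3(1-15)K9me1 peptide (75 nM final), then 30 min with library compounds; streptavidin donor and nickel chelate acceptor beads (10 ug/mL final) added, 30 min dark.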
BAZ2B block: blocks human BAZ2B | AlphaScreen BAZ2B-H3K14Ac peptide displacement | Q9UIF8 | Potency, µM (titrated, usually from 114 µM), usual class: inhibitors | actives 4.4% (n = 360,000); also: nearly all actives have a fitted effect of over 60% in size
Target sequence (Q9UIF8 whole entry, looked up): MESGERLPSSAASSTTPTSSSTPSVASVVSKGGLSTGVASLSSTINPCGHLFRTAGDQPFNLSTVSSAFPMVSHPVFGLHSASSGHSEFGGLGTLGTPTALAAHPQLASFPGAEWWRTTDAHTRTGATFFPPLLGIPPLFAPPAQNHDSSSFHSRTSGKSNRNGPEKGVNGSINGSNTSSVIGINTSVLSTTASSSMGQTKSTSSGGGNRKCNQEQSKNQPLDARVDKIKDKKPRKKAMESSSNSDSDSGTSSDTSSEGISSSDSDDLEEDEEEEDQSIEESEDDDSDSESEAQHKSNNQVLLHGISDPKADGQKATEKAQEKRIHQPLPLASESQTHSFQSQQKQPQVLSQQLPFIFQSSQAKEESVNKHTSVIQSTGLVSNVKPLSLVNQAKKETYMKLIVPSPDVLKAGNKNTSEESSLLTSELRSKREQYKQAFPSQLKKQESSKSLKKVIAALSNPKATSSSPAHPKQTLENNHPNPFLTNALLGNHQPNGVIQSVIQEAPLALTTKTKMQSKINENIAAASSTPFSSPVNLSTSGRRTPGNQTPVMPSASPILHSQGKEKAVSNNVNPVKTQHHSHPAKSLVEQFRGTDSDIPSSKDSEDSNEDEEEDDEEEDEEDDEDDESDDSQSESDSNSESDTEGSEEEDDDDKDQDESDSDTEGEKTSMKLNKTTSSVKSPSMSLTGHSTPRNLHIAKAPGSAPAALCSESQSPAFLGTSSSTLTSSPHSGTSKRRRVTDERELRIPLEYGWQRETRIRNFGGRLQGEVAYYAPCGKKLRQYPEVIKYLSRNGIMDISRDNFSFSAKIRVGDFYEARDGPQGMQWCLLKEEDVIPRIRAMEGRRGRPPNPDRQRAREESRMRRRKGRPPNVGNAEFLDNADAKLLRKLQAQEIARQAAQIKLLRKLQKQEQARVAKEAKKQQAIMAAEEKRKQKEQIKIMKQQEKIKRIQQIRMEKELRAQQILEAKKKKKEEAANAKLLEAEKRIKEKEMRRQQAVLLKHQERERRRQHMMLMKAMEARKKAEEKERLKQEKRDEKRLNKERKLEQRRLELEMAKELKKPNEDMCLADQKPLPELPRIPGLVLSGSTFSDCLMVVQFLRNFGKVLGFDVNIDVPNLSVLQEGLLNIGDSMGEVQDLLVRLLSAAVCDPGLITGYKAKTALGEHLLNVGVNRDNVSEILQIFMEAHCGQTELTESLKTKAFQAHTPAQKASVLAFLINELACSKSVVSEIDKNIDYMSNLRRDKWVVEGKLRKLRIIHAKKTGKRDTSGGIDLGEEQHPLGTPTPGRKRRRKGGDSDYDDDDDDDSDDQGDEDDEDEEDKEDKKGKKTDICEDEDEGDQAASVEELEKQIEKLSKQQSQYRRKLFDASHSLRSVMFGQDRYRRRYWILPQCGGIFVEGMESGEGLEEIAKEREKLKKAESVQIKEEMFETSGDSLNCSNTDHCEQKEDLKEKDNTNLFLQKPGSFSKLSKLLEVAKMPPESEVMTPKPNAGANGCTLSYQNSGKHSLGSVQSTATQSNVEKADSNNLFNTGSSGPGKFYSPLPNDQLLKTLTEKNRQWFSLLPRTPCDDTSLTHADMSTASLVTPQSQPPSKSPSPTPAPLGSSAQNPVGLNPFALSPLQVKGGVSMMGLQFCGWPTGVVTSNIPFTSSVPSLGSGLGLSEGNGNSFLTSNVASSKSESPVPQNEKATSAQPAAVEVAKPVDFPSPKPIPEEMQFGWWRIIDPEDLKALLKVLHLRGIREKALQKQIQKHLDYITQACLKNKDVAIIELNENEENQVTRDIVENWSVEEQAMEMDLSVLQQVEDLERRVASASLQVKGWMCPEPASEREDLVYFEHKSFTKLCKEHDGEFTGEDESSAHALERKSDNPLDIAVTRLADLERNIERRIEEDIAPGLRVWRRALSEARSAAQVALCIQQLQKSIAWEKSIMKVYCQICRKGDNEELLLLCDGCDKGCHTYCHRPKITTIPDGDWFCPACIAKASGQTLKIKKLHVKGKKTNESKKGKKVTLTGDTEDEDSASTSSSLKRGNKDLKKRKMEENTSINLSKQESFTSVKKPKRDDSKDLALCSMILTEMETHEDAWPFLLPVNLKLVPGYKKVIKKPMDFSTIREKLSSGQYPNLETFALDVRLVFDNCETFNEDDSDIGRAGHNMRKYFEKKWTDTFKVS
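Complex of BAZ2B and biotin-H3K14Ac (50 nM apiece) forms over 30 min at RT, then faces library compounds up to 110 uM for another 30 min; AlphaScreen beads added, 20 min dark incubation, luminescence read.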
HP1b chromo inh: blocks HP1-beta chromodomain binding to methylated histone tails; P83916; AlphaScreen HP1-beta / biotin-H3K9me3 peptide binding; Potency, µM (highest dose often 114 µM), usual class: inhibitors; actives 0.56% (n = 390,000); also: nearly all actives have a fitted effect of over 70% in size
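HP1-beta protein (50 nM final) preincubated 30 min at room temperature with biotinylated H3(1-18)K9me3 peptide (50 nM) in PBS pH 7.4, 0.01% Tween-20, then compound added for 30 min. AlphaScreen streptavidin donor/nickel chelate acceptor beads (10 ug/mL final), 30 min dark, luminescence read.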
G9a inh: blocks human histone lysine methyltransferase G9a | Potency, µM (series often up to 102 µM), usual class: inhibitors | G9a H3K9 monomethylation, AlphaScreen, 2 h | actives 8.8% (n = 350,000); also: nearly all actives have a fitted effect of over 75% in size
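Using a bead-based AlphaScreen, monomethylated H3K9 product from 2 h room-temperature reactions (G9a 20 nM, peptide 500 nM, SAM 20 uM) was detected with 0.5 ug/mL rabbit anti-H3K9me1 antibody.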
JMJD2A Tudor: JMJD2A Tudor domain (human) inhibition; O75164; actives 4.4% (n = 390,000); AlphaScreen JMJD2A-Tudor / H3K4me3 peptide binding; AID 504339; Potency, µM (top dose mostly 114 µM), usual class: inhibitors; also: nearly all actives have a fitted effect of over 50% in size
Each line names hits and unclear results; the compound was inactive in the other large screens. This is a sample that favours compounds with a hit; in the whole collection about 11% have one here. Calls follow the shape of the dose curve; as a rule, active = well fitted inhibition curve with a large enough effect; inconclusive = small, poorly fitted or top-dose-only effect; inactive = no such curve, though single readings can be large or run the other way.

CCOC(=O)C1(CCOc2ccccc2)CCN(Cc2ccc(O)c(OCC)c2)CC1	G9a inh 79µM, JMJD2A Tudor inconclusive
Cc1ccc(S(=O)(=O)N2CCN(C)CC2)c(C)c1	none (no result: L3MBTL1 inh)
COc1ccc(C2N3CC4(C)CN2CC(c2ccccc2)(C3)C4=O)cc1 (centres undefined)	JMJD2A Tudor inconclusive (no result: L3MBTL1 inh)
O=[N+]([O-])c1cccc(-c2nc(-c3cccs3)c(-c3cccs3)[nH]2)c1	BAZ2B block inconclusive, HP1b chromo inh inconclusive, G9a inh inconclusive
COC(=O)c1ccc(C2C(C(=O)c3cc4ccccc4o3)=C(O)C(=O)N2CCCN(C)C)cc1 (centres undefined)	BAZ2B block inconclusive, G9a inh inconclusive
COc1ccccc1CN1CCCC(C(=O)N(C)Cc2ccccc2)C1 (centres undefined)	HP1b chromo inh inconclusive, G9a inh inconclusive, JMJD2A Tudor 3.2µM
O=C(CN1C(=O)NC2(CCCc3ccccc32)C1=O)NCc1ccc(Cl)cc1Cl (centres undefined)	none (no result: L3MBTL1 inh)
c1ccc(NCCCNc2ccccc2)cc1	BAZ2B block 50.1µM, G9a inh inconclusive, JMJD2A Tudor inconclusive
O=C(Nc1ccc(S(=O)(=O)N2CCOCC2)cc1)c1ccc(Br)o1	none
Cc1cc(C)n(C(=O)CSc2nc3ccccc3o2)n1	G9a inh 79µM
CN(C)Cc1c(O)ccc2c3c(c(=O)oc12)CCCCC3	none (no result: L3MBTL1 inh)
Cn1nc(C(=O)NCc2ccccn2)c2ccccc2c1=O	BAZ2B block inconclusive, JMJD2A Tudor 22µM
Cc1cc2c(cc(C(=O)NCc3cccnc3)n2Cc2ccc(Cl)cc2)o1	BAZ2B block inconclusive, G9a inh inconclusive, JMJD2A Tudor 50.1µM
CC(=Nc1ccccc1)c1sc2ccccc2c1O	BAZ2B block inconclusive, G9a inh inconclusive, JMJD2A Tudor 56µM
COc1ccc2nc3cc(Cl)ccc3c(Nc3cc(C(C)C)c(O)cc3C)c2c1	L3MBTL1 inh inconclusive, BAZ2B block inconclusive, JMJD2A Tudor inconclusive
CCN(c1cc(C)cc(C)c1)S(=O)(=O)c1nnc(NC(=O)c2cccc(F)c2)s1	none (no result: L3MBTL1 inh)
CSc1nc(N)c(NC(=O)c2ccc(Br)o2)c(=O)[nH]1	none (no result: L3MBTL1 inh)
CC(C)C(=O)NC(c1cccc([N+](=O)[O-])c1)c1ccc2cccnc2c1O (centres undefined)	L3MBTL1 inh inconclusive, BAZ2B block 25µM, JMJD2A Tudor inconclusive (no result: G9a inh)
COc1cc(OC)nc(NC(=O)NS(=O)(=O)c2ccccc2Cl)n1	none
O=C(C1CCCN(Cc2ccccc2F)C1)N1CCCCC1 (centres undefined)	BAZ2B block 20µM, HP1b chromo inh 45µM, G9a inh 10µM, JMJD2A Tudor 4µM (no result: L3MBTL1 inh)
Cc1ccc(-n2c(=O)c3oc4ccccc4c3n(Cc3ccccc3)c2=O)cc1C	none (no result: L3MBTL1 inh)
N#Cc1nc(Nc2cc(Cl)cc(Cl)c2)nc(NC2CCCC2)n1	none (no result: L3MBTL1 inh, BAZ2B block, HP1b chromo inh, G9a inh)
O=C(NCCc1ccccc1)c1cnc2sc(N3CCCCCC3)nn2c1=O	none (no result: L3MBTL1 inh)
COc1ccc(Cl)cc1Nc1sc(C(=O)c2ccccc2)c(N)c1C(=O)Nc1ccccc1	BAZ2B block inconclusive, HP1b chromo inh inconclusive, G9a inh 15.8µM, JMJD2A Tudor inconclusive (no result: L3MBTL1 inh)
Cc1c(C(=O)Nc2cccc(C(F)(F)F)c2)sc2nc[nH]c(=O)c12	none (no result: L3MBTL1 inh)
CCn1ccnc1CN(C)Cc1cn(C)nc1-c1ccccc1F	BAZ2B block inconclusive, G9a inh inconclusive
COc1ccccc1CNC(=O)CN1N=C(c2ccccc2)CCC1=O	none (no result: L3MBTL1 inh)
CCCC(=O)Nc1nnc(S(=O)(=O)N2CCCC2)s1	none (no result: G9a inh)
COc1ccc(NC(=O)c2ccc(-c3ccccc3Cl)o2)cc1	G9a inh 79.4µM
COC(=O)c1sc(SC)c(S(=O)(=O)C(C)C)c1N/N=C(\C#N)C(=O)c1ccccc1	G9a inh 45µM, JMJD2A Tudor inconclusive
COc1cc(OC)c(N(C)C(=O)c2nn(C)c3c2CSc2ccccc2-3)cc1Cl	G9a inh inconclusive (no result: L3MBTL1 inh)
CC[n+]1c(/C=C/Nc2ccccc2)sc2ccccc21	G9a inh 7.94µM
CCOC(=O)c1cnc(-n2[nH]c(C)cc2=O)[nH]c1=O	L3MBTL1 inh 3.2µM, BAZ2B block 1.8µM, HP1b chromo inh 50µM, G9a inh inconclusive, JMJD2A Tudor 2.8µM
CCC1(c2ccccc2)NC(=O)N(CC(=O)NCc2ccc(F)cc2)C1=O (centres undefined)	none (no result: L3MBTL1 inh)
CCn1c(C(=O)OC)cc2c1ccn2-c1ccc(F)cc1	BAZ2B block 12.6µM, HP1b chromo inh inconclusive, G9a inh inconclusive, JMJD2A Tudor 3.16µM

Compound activity from PubChem BioAssay.
